# Assay results published in the supplement of paper PMC6411743.
# ± gives the standard deviation of the averaged measurements. Of roughly 6,200 targets only a part is listed; those with the largest changes were picked by preference.
# Compound: Nc1ncnc2c1ncn2[C@@H]1O[C@H](COP(=O)(O)OP(=O)(O)NP(=O)(O)O)[C@@H](O)[C@H]1O [adenylyl imidodiphosphate]
# Assay: NP40-soluble protein abundance relative to vehicle (solubility fold change) (ratio); higher = more soluble protein in presence of AMP-PNP
# Procedure, shortened: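 Crude Jurkat lysate, prepared by Dounce homogenisation, was exposed to eight concentrations from 0.1 to 10 mM for 10 min at room temperature and then 3 min at 37 °C. Solubilisation used 0.8% NP40 with benzonase for 60 min at 4 °C, followed by ultracentrifugation and TMT labelling of the supernatant for LC-MS/MS. After vsn normalisation of intensities, each value is the fold change against the detergent-processed vehicle within each replicate, across three independent experiments.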
# Chain of UniProt Q96C57 (Q96C57 whole entry, one chain of several): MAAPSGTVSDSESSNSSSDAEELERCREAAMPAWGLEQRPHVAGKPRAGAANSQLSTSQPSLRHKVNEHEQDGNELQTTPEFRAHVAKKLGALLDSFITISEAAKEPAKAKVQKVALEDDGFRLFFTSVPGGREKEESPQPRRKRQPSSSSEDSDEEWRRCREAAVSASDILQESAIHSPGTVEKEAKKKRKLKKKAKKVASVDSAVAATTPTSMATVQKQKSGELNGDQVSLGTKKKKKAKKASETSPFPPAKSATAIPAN
# Chain of UniProt P09496 (P09496 whole entry, one chain of several): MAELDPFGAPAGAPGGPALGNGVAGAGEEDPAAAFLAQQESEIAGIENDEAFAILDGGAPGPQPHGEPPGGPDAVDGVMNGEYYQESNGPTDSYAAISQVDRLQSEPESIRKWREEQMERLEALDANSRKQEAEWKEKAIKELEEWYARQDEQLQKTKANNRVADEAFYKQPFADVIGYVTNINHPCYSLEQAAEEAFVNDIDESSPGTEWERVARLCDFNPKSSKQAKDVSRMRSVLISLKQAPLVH
# Chain of UniProt Q9Y618 (Q9Y618 whole entry, one chain of several): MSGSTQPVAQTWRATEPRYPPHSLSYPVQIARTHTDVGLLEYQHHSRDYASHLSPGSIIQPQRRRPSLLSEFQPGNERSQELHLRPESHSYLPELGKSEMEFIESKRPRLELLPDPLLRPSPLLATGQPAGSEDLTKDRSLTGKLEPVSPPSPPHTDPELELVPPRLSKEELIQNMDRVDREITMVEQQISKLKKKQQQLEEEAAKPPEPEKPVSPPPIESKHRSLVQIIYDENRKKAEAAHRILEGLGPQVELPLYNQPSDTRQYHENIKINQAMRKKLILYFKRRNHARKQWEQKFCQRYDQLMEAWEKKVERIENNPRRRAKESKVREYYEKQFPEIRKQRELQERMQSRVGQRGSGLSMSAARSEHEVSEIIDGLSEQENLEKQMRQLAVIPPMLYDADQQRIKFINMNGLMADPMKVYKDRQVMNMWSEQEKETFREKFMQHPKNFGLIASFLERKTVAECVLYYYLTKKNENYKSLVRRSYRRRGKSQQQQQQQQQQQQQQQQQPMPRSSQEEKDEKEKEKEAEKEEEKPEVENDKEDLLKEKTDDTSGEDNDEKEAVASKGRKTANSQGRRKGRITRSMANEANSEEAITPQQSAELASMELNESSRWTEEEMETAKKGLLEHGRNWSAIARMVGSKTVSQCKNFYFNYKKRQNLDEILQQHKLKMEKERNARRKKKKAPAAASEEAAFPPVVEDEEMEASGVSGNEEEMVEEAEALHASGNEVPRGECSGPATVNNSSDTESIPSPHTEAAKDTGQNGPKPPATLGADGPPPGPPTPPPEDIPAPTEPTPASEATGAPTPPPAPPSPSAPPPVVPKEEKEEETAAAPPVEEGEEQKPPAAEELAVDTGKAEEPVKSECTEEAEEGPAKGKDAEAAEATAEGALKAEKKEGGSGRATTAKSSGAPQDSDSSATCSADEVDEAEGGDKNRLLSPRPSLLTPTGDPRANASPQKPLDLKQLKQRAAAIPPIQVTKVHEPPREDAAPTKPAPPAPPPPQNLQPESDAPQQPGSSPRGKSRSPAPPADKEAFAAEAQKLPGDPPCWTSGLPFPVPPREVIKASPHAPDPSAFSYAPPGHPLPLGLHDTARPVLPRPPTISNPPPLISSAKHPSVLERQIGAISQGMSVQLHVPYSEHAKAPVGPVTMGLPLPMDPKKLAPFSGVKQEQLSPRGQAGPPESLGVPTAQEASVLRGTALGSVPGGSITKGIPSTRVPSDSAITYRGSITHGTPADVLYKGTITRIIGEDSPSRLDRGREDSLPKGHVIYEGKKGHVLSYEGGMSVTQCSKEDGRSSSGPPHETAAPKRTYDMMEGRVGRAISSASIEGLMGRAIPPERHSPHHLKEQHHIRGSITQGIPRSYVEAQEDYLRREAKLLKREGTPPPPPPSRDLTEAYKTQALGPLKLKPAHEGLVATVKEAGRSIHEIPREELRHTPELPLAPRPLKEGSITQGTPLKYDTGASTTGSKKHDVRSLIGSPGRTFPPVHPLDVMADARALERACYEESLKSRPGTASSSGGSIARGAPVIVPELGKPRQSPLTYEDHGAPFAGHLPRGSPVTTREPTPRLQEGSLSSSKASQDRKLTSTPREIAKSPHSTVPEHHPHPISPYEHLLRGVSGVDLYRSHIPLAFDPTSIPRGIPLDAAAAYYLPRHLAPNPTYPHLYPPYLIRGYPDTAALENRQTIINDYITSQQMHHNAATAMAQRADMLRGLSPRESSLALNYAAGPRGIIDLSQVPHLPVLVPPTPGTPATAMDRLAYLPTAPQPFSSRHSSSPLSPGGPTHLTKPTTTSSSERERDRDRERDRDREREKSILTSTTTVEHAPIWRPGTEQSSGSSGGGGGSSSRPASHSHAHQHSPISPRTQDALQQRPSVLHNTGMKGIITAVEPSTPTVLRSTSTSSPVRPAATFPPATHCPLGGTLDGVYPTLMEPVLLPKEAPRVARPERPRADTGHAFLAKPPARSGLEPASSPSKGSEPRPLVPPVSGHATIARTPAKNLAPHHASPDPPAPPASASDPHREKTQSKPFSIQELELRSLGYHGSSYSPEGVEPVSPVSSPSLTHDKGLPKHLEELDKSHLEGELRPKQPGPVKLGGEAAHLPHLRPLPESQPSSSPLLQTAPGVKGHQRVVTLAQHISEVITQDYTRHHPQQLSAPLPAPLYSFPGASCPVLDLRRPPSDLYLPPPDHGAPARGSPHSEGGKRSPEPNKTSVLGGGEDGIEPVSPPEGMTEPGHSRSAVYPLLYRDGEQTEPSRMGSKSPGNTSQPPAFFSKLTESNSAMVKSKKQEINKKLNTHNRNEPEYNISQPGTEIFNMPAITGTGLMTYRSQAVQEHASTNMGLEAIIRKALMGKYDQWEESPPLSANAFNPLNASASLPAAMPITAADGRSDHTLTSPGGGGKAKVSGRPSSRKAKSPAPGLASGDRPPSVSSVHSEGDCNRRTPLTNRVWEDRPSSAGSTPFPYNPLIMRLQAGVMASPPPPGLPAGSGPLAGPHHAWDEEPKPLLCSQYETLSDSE
# Chain of UniProt Q15019 (Q15019 whole entry, one chain of several): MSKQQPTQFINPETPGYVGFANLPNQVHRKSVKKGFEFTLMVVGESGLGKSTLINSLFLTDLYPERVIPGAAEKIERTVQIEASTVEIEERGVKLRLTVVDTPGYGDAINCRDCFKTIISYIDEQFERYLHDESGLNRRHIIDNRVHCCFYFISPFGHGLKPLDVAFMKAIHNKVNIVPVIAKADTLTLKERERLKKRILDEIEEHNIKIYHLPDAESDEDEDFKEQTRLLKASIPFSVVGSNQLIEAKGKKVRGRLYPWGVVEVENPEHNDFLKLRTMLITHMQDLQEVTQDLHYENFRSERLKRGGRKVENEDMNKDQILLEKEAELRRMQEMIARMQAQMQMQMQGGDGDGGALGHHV
# Chain of UniProt P98171 (P98171 whole entry, one chain of several): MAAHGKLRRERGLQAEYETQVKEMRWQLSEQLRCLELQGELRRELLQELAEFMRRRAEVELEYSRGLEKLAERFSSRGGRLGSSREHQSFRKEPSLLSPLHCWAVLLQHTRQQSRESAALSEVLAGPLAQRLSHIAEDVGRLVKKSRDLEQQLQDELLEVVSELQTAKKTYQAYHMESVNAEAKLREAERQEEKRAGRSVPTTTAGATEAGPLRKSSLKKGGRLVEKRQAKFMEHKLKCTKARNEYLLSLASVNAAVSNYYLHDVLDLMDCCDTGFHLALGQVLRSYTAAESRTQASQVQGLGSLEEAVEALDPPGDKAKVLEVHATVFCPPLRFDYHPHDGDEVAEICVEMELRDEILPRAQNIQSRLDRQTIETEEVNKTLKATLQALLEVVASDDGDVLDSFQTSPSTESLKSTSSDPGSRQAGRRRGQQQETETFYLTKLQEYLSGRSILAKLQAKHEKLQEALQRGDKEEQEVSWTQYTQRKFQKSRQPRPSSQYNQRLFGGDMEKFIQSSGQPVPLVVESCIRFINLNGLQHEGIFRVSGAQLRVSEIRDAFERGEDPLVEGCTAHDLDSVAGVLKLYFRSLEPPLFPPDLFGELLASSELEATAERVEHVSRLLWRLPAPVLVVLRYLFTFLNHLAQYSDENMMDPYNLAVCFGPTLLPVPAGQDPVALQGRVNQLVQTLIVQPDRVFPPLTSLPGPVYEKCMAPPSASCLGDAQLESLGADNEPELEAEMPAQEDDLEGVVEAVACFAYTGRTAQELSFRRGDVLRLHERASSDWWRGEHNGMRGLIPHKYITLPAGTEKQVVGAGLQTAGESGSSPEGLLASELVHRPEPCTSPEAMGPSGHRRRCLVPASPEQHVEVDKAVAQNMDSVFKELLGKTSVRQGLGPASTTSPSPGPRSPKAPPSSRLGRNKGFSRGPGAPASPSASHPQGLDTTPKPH
# Chain of UniProt Q99933 (Q99933 whole entry, one chain of several): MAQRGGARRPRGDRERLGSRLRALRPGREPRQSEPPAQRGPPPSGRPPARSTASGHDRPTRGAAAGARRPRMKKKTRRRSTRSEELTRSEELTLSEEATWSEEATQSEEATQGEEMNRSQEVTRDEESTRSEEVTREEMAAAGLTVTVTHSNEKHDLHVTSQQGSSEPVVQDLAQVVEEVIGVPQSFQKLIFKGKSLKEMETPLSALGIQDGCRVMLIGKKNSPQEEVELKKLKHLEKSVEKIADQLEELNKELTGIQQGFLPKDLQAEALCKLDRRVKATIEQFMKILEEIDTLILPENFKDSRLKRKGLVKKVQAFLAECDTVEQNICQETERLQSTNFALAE
# Chain of UniProt O43819 (O43819 whole entry): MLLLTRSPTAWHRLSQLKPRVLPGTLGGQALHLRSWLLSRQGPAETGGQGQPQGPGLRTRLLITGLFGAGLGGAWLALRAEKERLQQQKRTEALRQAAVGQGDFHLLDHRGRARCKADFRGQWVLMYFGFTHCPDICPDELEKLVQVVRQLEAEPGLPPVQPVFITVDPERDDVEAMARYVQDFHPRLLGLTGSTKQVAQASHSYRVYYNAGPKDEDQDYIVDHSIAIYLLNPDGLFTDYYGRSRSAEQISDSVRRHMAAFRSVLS
Target,NP40-soluble protein abundance (concentration: 1mM),NP40-soluble protein abundance (concentration: 2mM),NP40-soluble protein abundance (concentration: 4mM),NP40-soluble protein abundance (concentration: 6mM),NP40-soluble protein abundance (concentration: 8mM),NP40-soluble protein abundance (concentration: 10mM)
CCDC85C (UniProt A6NKD9),0.9594 ± 0.0012,1.0044 ± 0.00019,0.953 ± 0.035,0.9849 ± 0.007,0.9793 ± 0.0043,0.9704 ± 0.0054
F8VUY8|Q96QD8 (UniProt Q96QD8),1 ± 0.015,1.07 ± 0.091,1 ± 0.022,0.967 ± 0.022,0.988 ± 0.014,0.989 ± 0.02
E9PB61|Q86V81 (UniProt Q86V81),0.969 ± 0.032,1.08 ± 0.042,1.09 ± 0.027,1.27 ± 0.081,1.41 ± 0.14,1.6 ± 0.28
E7EUU4|E7EX73|E9PGM1|Q04637-8|Q04637-4 (UniProt Q04637),1.06 ± 0.036,1.12 ± 0.039,1.12 ± 0.045,1.14 ± 0.063,1.15 ± 0.039,1.17 ± 0.056
E7EQN5|P98171|P98171-2 (UniProt P98171),0.999 ± 0.013,0.997 ± 0.05,1.02 ± 0.032,1.03 ± 0.077,1.01 ± 0.056,1.04 ± 0.023
SCO2 (UniProt O43819),0.972 ± 0.0067,0.949 ± 0.054,0.991 ± 0.04,0.95 ± 0.027,0.936 ± 0.015,0.934 ± 0.045
B5MCX3|Q15019|Q15019-2 (UniProt Q15019),1.027 ± 0.0023,0.997 ± 0.032,1.003 ± 0.0091,0.984 ± 0.026,0.98 ± 0.017,0.952 ± 0.037
H7C5I3|J3KR55|P35236|P35236-2|P35236-3 (UniProt P35236),0.978 ± 0.0098,1.01 ± 0.021,0.994 ± 0.037,0.978 ± 0.011,0.959 ± 0.018,0.982 ± 0.033
J3QRS9|O43670|O43670-2|O43670-4|X6R4W8 (UniProt O43670),1.09 ± 0.073,1.09 ± 0.087,1.15 ± 0.074,1.25 ± 0.065,1.29 ± 0.062,1.34 ± 0.1
J3KQH6|P78364 (UniProt P78364),1.01 ± 0.067,1.01 ± 0.02,1.01 ± 0.018,1.04 ± 0.047,1.03 ± 0.025,1.05 ± 0.032
UniProt O60508|Q5SRN1,1.03 ± 0.018,1.07 ± 0.029,1.06 ± 0.026,1.09 ± 0.059,1.08 ± 0.044,1.13 ± 0.056
A0A0B4J220 (UniProt E9PRG8),1.14 ± 0.051,1.15 ± 0.057,1.2 ± 0.045,1.26 ± 0.1,1.4 ± 0.053,1.39 ± 0.046
HMGN4 (UniProt O00479),1.024 ± 0.01,1.01 ± 0.047,1.04 ± 0.056,1.1 ± 0.07,1.08 ± 0.075,1.22 ± 0.076
J3KPP4|O95232 (UniProt O95232),1.02 ± 0.036,1.06 ± 0.058,1.06 ± 0.019,1.22 ± 0.015,1.3 ± 0.039,1.51 ± 0.049
F8WF69|P09496-2 (UniProt P09496),0.9494 ± 0.001,0.919 ± 0.057,0.873 ± 0.05,0.833 ± 0.033,0.806 ± 0.014,0.813 ± 0.018
D6RCD0|Q8NBQ5 (UniProt Q8NBQ5),0.995 ± 0.031,0.9738 ± 0.0077,1.01 ± 0.047,1.06 ± 0.079,1.04 ± 0.056,1.04 ± 0.064
E7EQY1|Q96C01 (UniProt Q96C01),1.01 ± 0.036,1.11 ± 0.07,0.988 ± 0.082,0.991 ± 0.062,0.958 ± 0.062,0.968 ± 0.11
K7EK07|P84243 (UniProt P84243+K7EK07),0.97 ± 0.11,1.01 ± 0.094,1.01 ± 0.084,1.08 ± 0.13,1.09 ± 0.15,1.16 ± 0.1
E9PBG7|E9PF82|Q13557|Q13557-10|Q13557-11|Q13557-12|Q13557-3|Q13557-4|Q13557-5|Q13557-6|Q13557-8|Q13557-9 (UniProt Q13557),0.94 ± 0.026,0.989 ± 0.049,0.903 ± 0.017,0.89 ± 0.054,0.878 ± 0.022,0.88 ± 0.027
K7EMM8|Q49A26|Q49A26-2|Q49A26-3|Q49A26-4 (UniProt Q49A26),1.07 ± 0.062,1.14 ± 0.1,1.16 ± 0.14,1.25 ± 0.17,1.31 ± 0.2,1.47 ± 0.3
F8WCF9|G5E9E8|Q8N465|Q8N465-2|Q8N465-3 (UniProt Q8N465),0.983 ± 0.03,1.01 ± 0.012,0.992 ± 0.01,1.04 ± 0.035,1.02 ± 0.032,1.03 ± 0.02
F5H7T0|F6RJM5|Q96S38|Q96S38-2 (UniProt Q96S38),0.999 ± 0.0077,1.02 ± 0.028,1.01 ± 0.034,0.9695 ± 0.004,0.991 ± 0.023,0.965 ± 0.046
F5H7W8|Q96C57 (UniProt Q96C57),1.17 ± 0.015,1.26 ± 0.088,1.25 ± 0.058,1.29 ± 0.047,1.34 ± 0.062,1.37 ± 0.12
I3VM54|Q9Y2K7 (UniProt Q9Y2K7),1.02 ± 0.016,1.08 ± 0.045,1.17 ± 0.037,1.26 ± 0.12,1.31 ± 0.11,1.43 ± 0.17
C9J0Q5|C9JE98|C9JFD3|Q9Y618|Q9Y618-3|Q9Y618-4|Q9Y618-5 (UniProt Q9Y618),1.03 ± 0.0079,1.05 ± 0.04,1.03 ± 0.035,0.969 ± 0.057,0.951 ± 0.02,1.01 ± 0.052
J3QTA2|Q99933|Q99933-3|Q99933-4 (UniProt Q99933),1.01 ± 0.028,1.029 ± 0.0083,0.992 ± 0.012,0.99 ± 0.03,0.965 ± 0.038,0.993 ± 0.021
UniProt A2RU67,0.9918 ± 0.004,1.03 ± 0.031,1.02 ± 0.021,1 ± 0.019,1 ± 0.017,1.03 ± 0.016
H0YIV9|O43716 (UniProt O43716+H0YIV9),0.973 ± 0.038,1.02 ± 0.038,1.01 ± 0.03,0.988 ± 0.012,0.977 ± 0.015,0.962 ± 0.013
E7EQT4|Q9UKV3-5|S4R3H4|Q9UKV3-3 (UniProt Q9UKV3),1.05 ± 0.061,1.1 ± 0.021,1.05 ± 0.07,1.03 ± 0.09,0.972 ± 0.04,1.04 ± 0.069
J3KNF8|O43169 (UniProt O43169),1.15 ± 0.069,1.34 ± 0.33,1.1 ± 0.049,1.08 ± 0.047,1.03 ± 0.08,1.05 ± 0.054
